Data from PubChem BioAssay AID602144 (Vanderbilt Specialized Chemistry Center, 2011).
Values without a mark were called inactive. Calls of active or inactive are those of the source. Rule as the data show it: active = remaining activity below about 50%; inactive = the rest.

These molecules were tested against Phospholipase D1 (Homo sapiens) (UniProt Q13393) (assay: cellular phospholipase D1 activity inhibition – Calu-1 cells, single concentration (AID 602144;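 also: tested at 200 nM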)). Conditions: cellular PLD1 activity, active compounds read low.
Phospholipase D1 (Homo sapiens), sequence (Q13393 whole entry, looked up): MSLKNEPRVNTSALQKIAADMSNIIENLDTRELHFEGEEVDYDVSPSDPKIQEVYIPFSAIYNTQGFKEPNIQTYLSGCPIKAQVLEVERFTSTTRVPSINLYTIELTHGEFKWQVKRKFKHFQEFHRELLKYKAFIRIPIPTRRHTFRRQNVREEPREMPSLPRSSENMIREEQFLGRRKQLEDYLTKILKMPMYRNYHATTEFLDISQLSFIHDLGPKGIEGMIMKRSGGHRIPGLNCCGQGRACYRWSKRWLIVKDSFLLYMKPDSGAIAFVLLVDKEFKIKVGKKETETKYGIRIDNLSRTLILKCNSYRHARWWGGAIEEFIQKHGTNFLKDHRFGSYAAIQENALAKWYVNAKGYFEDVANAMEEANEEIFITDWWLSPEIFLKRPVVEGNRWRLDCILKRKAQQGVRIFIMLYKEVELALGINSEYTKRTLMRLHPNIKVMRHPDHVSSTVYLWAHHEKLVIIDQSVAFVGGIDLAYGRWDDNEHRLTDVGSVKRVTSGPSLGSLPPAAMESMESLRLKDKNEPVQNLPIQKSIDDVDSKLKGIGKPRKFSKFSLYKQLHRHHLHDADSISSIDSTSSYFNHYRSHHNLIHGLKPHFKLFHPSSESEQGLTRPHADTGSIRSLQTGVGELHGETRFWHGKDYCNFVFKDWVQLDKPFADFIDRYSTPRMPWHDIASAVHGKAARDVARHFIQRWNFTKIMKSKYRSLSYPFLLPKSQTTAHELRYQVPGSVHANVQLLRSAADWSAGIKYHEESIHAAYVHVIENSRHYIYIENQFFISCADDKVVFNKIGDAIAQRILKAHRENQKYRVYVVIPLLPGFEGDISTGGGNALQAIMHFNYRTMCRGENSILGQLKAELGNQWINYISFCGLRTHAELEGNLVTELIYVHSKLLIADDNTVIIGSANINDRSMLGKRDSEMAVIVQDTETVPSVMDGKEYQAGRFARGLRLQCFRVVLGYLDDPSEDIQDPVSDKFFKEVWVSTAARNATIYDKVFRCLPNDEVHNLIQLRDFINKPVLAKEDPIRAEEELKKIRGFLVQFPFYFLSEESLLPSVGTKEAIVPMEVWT
Phospholipase D1 (Homo sapiens), sequence (Q13393 whole entry, looked up): as above

| SMILES | remaining activity |
| --- | --- |
| O=C(NCCN1CCC2(CC1)C(=O)NCN2c1cccc(F)c1)c1ccc(OC(F)(F)F)cc1 | 96.9% |
| O=C(NCCN1CCC2(CC1)C(=O)NCN2c1ccccc1)c1ncccc1F | 110% |
| C[C@H](N)CN1CCC2(CC1)C(=O)NCN2c1ccccc1 (tested in a mixture with another compound) | 96.4% |
| C[C@@H](CN1CCC2(CC1)C(=O)NCN2c1ccc(F)c(F)c1)NC(=O)c1ccc(F)cc1 | 22.8% (active) |
| O=C(NCCN1CCC2(CC1)C(=O)NCN2c1cccc(F)c1)c1c(F)cccc1F | 80.5% |
| O=C(NCCN1CCC2(CC1)C(=O)NCN2c1ccccc1)c1cccc(Cl)n1 | 132% |
| C[C@@H](CN1CCC2(CC1)C(=O)NCN2c1ccc(F)c(F)c1)NC(=O)c1ccc2ccccc2c1 | 25.7% (active) |
| O=C(NCCN1CCC2(CC1)C(=O)NCN2c1cccc(Cl)c1)c1cc2cc(F)ccc2[nH]1 | 58% |
| O=C(NCCN1CCC2(CC1)C(=O)NCN2c1cccc(F)c1)c1cnc2ccccc2c1 | 79% |
| CCCCCC(=O)N(CCN1CCC2(CC1)C(=O)NCN2c1cccc(F)c1)C(=O)CCCCC | 90.1% |
| O=C1c2ccccc2C(=O)N1CCN1CCC2(CC1)C(=O)NCN2c1ccccc1 | 102% |
| O=C(NCCN1CCC2(CC1)C(=O)NCN2c1ccc(F)c(F)c1)c1ccc(F)cc1 | 101% |
| O=C(NCCN1CCC2(CC1)C(=O)NCN2c1cccc(F)c1)C(c1ccccc1)c1ccccc1 | 94.7% |
| O=C(NCCN1CCC2(CC1)C(=O)NCN2c1ccc(F)cc1)c1ccc2cc(F)ccc2c1 | 94.6% |
| O=C(NCCN1CCC2(CC1)C(=O)NCN2c1ccc(F)c(F)c1)c1cc2cc(F)ccc2[nH]1 | 69.1% |
| O=C(NCCN1CCC2(CC1)C(=O)NCN2c1ccc(F)cc1)c1cc2ccccc2[nH]1 | 32.3% (active) |
| CN1CN(c2ccccc2)C2(CCN(CCNC(=O)c3ccc4ccccc4c3)CC2)C1=O | 97.9% |
| O=C(NCCN1CCC2(CC1)C(=O)NCN2c1ccccc1)c1ccncn1 | 124% |

| SMILES | remaining activity |
| --- | --- |
| O=C(NCCN1CCC2(CC1)C(=O)NCN2c1ccc(Cl)cc1)c1cnc2ccccc2c1 | 94.2% |
| Nc1ccc(C(=O)NCCN2CCC3(CC2)C(=O)NCN3c2ccccc2)cc1OC(F)(F)F | 91.5% |
| O=C(NCCN1CCC2(CC1)C(=O)NCN2c1ccccc1)c1cc(Br)c(Br)o1 | 66.9% |
| Cc1ccccc1C(=O)N(CCN1CCC2(CC1)C(=O)NCN2c1cccc(F)c1)C(=O)c1ccccc1C | 105% |
| O=C(NCCN1CCC2(CC1)C(=O)NCN2c1ccc(F)c(F)c1)c1ccc2ccccc2c1 | 84.3% |
| O=C(NCCN1CCC2(CC1)C(=O)NCN2c1ccc(F)cc1)c1ccc2ccccc2c1 | 75.2% |
| O=C(NCCN1CCC2(CC1)C(=O)NCN2c1ccccc1)c1ccc(F)cc1O | 107% |
| O=C(NCCN1CCC2(CC1)C(=O)NCN2c1cccc(F)c1)c1ccc(Cl)cc1Cl | 110% |
| O=C(NCCN1CCC2(CC1)C(=O)NCN2c1ccc(F)c(F)c1)c1ccc(Cl)cc1 | 94.9% |
| O=C(C1C[C@H]1c1ccccc1)N1CC(N2CCC(n3c(=O)[nH]c4ccccc43)CC2)C1 (stereo not given in full) | 125% |
| O=C(NCCN1CCC2(CC1)C(=O)NCN2c1ccccc1)C1(c2ccccc2)CCC1 | 94.9% |
| CCOC(=O)CCN1CCC2(CC1)C(=O)NCN2c1ccccc1 | 83.2% |
| O=C(NCCN1CCC2(CC1)C(=O)NCN2c1ccc(Br)cc1)c1cnc2ccccc2c1 | 94.1% |
| Nc1cccc(Cl)c1C(=O)NCCN1CCC2(CC1)C(=O)NCN2c1ccccc1 | 92.9% |
| Cc1ccc(C(=O)NCCN2CCC3(CC2)C(=O)NCN3c2ccccc2)c(O)c1 | 89.1% |
| O=C1c2ccccc2C(=O)N1CCCN1CCC2(CC1)C(=O)NCN2c1ccccc1 | 84.6% |
| O=C(NCCN1CCC2(CC1)C(=O)NCN2c1ccc(Cl)cc1)c1cc2cc(F)ccc2[nH]1 | 79.4% |
